Experimental data taken from PubChem BioAssay (Tox21).
Results filed as inconclusive are left out. Activity calls are given as the source filed them. Unless noted, the call rests on the fitted dose curve; in most records, active means well fitted curve in the direction sought with a large enough effect in the repeat runs; inconclusive means weak or mixed curves; inactive means no such curve, though single readings can be large; an effect the other way counts as inactive or inconclusive.

Key:
[1] = target: Progesterone receptor (Homo sapiens) (UniProt P06401); assay: qHTS assay to identify small molecule agonists of the progesterone receptor (PR) signaling pathway (AID 1346784; calls by dose curve; further: nearly all actives have a fitted effect of over 30% in size)
Progesterone receptor (Homo sapiens), sequence (P06401 whole entry, looked up): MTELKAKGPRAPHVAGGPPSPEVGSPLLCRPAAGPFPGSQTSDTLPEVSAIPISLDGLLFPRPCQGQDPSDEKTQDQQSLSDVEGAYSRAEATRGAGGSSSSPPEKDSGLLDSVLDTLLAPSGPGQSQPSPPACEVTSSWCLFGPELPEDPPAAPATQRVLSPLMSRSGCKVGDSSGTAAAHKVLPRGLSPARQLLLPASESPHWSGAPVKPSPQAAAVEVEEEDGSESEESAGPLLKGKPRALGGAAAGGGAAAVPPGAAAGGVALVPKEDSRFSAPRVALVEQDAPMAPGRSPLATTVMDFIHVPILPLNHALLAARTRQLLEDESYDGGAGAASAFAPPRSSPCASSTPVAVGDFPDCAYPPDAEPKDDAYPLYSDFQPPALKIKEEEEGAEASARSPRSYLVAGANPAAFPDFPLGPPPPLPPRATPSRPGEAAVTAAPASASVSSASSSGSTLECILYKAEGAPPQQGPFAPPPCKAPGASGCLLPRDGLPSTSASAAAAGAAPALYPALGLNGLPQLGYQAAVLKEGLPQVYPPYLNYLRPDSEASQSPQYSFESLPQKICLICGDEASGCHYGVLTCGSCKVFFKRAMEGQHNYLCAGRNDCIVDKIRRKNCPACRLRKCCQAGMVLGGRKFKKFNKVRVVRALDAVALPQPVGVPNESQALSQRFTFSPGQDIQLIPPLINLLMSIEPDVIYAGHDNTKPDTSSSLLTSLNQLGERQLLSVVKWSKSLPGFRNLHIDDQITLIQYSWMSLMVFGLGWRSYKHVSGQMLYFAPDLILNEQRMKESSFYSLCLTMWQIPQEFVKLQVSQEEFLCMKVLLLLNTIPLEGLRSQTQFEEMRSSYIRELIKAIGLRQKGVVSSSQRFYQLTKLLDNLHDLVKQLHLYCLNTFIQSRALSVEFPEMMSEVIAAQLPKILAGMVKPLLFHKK
Outline: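 Compounds were tested for PR agonism in HEK 293T cells bearing a beta-lactamase gene under UAS control. Treatment lasted 16 hr at 37C; signal came from fluorescence of a FRET substrate.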

[2] = target: Progesterone receptor (Homo sapiens) (UniProt P06401); assay: qHTS assay to identify small molecule antagonists of the progesterone receptor (PR) signaling pathway (AID 1346795; active means well fitted inhibition curve with a large enough effect in the signal ratio in the repeat runs, not every such curve was filed as active; the % refers to the signal ratio; further: potency means the concentration at half of the fitted maximal effect)
Outline: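 In HEK293T cells bearing the PR-UAS-bla reporter, compound effects on promegestone-driven (1 nM) beta-lactamase expression are assessed after 16 hr using a fluorescent FRET substrate incubated 2 hr at room temperature.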

[3] = qHTS assay to identify small molecule antagonists of the progesterone receptor (PR) signaling pathway - cell viability counter screen (AID 1346798); further: series mostly up to about 92 µM; nearly all actives have a fitted effect of over 50% in size
Outline: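 Following a 4 hr attachment, PR-UAS-bla HEK293T cells in charcoal-stripped FBS medium were exposed to compounds with R5020 for 16 hr; CellTiter-Glo was added and luminescence read after 30 min at room temperature.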

[4] = qHTS assay to identify small molecule agonists of the progesterone receptor (PR) signaling pathway - cell viability counter screen (AID 1346799; calls by dose curve; further: nearly all actives have a fitted effect of over 45% in size)
Outline: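 Here, 3,000 PR-UAS-bla HEK293T cells per well were treated with compounds for 16 hr after a 6 hr preincubation at 37C and 5% CO2; cell viability is the CellTiter-Glo luminescence signal.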

[5] = qHTS assay to identify small molecule antagonists of the TGF-beta/Smad signaling pathway - cell viability counter screen (AID 1346824); further: nearly all actives have a fitted effect of over 50% in size
Outline: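 SBE-bla HEK 293T cells, incubated overnight, then compound plus 0.25 ng/mL TGF-beta1 (stock added) for 5 hr at 37 C. Viability was read in the same wells by CellTiter-Glo luminescence after 30 min at room temperature.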

[6] = qHTS assay to identify small molecule agonists of the TGF-beta/Smad signaling pathway - cell viability counter screen (AID 1346829); further: top concentration of the series differs between compounds; nearly all actives have a fitted effect of over 45% in size
Outline: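 In parallel with the Smad reporter read, viability of HEK 293T cells stably carrying SBE-bla is quantified by ATP luminescence following 5 hr compound treatment.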

[7] = qHTS assay to identify small molecule agonists of the TGF-beta/Smad signaling pathway (AID 1346859; active means well fitted activation curve with a large enough effect in the signal ratio in the repeat runs, not every such curve was filed as active; the % refers to the signal ratio; further: series mostly up to about 77 µM)
Outline: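 Each well held 4,000 SBE-bla HEK 293T cells incubated overnight before compound addition; 5 hr later the cleavable FRET substrate went on for 2 hr at room temperature, and fluorescence was read at two emissions.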

[8] = target: Thyrotropin-releasing hormone receptor (Homo sapiens) (UniProt P34981); assay: qHTS assay to identify small molecule antagonists of the thyrotropin-releasing hormone receptor (TRHR) signaling pathway (AID 1346877; active means well fitted inhibition curve with a large enough effect in the repeat runs, not every such curve was filed as active; further: series mostly up to about 51 µM)
Thyrotropin-releasing hormone receptor (Homo sapiens), sequence (P34981 whole entry, looked up): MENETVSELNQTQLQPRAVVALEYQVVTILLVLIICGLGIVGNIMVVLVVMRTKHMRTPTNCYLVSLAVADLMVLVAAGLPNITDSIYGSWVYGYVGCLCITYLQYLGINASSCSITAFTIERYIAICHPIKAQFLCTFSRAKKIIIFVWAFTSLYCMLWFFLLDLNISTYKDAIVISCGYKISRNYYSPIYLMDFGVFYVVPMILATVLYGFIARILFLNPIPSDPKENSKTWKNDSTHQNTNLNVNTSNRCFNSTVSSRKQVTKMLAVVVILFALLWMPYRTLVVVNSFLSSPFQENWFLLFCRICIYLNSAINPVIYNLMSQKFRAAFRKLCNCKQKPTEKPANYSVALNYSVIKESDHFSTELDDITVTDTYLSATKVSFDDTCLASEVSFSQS
Outline: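 Calcium signal in dye-loaded TRHR/HEK293 cells; compounds added 5 min before TRH (1 nM final); fluorescence monitored 3 min at 1 s steps.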

[9] = target: Thyrotropin-releasing hormone receptor (Homo sapiens) (UniProt P34981); assay: qHTS assay to identify small molecule agonists of the thyrotropin-releasing hormone receptor (TRHR) signaling pathway (AID 1346891; calls by dose curve; further: series mostly up to about 58 µM)
Outline: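 Screening of agonists relied on calcium signalling in HEK293 cells expressing human TRHR: dye loading 2 h at 37 °C preceded compound addition and a 3-min fluorescence time course.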

[10] = Human pregnane X receptor (PXR) small molecule agonists, qHTS cell viability counter screen (AID 1346977); further: nearly all actives have a fitted effect of over 50% in size; further: potency means the concentration at half of the fitted maximal effect
Outline: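 Tox21 qHTS format; PXR-Luc HepG2, 2,000/well, charcoal-stripped FBS 5%. Cpd exposure 24hr. Read: CellTiter-Fluor fluorescence, multiplexed with luciferase.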

[11] = Caspase-3/7 induction in HepG2 cells by small molecules, qHTS assay (AID 1346978); further: nearly all actives have a fitted effect of over 15% in size
Outline: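 Wild-type HepG2 cells, 2,000/well, settled 5 hr at 37 C and 5% CO2, then compound-treated for 17 hr; caspase-3/7 activity read by luminescent Caspase-Glo 3/7 after 30 min at room temperature.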

[12] = Caspase-3/7 induction in CHO-K1 cells by small molecules, qHTS cell viability counter screen (AID 1346979); further: nearly all actives have a fitted effect of over 35% in size; further: potency means the concentration at half of the fitted maximal effect
Outline: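 CellTiter-Fluor viability check, qHTS format: wild-type CHO-K1, 16hr compound treatment, 1hr reagent incubation, fluorescence read.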

[13] = Caspase-3/7 induction in CHO-K1 cells by small molecules, qHTS assay (AID 1346980); further: nearly all actives have a fitted effect of over 15% in size
Outline: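 Wild-type CHO-K1 cells exposed to compounds for 17hr at 37 C, 5% CO2. Caspase-3/7 activity then measured by Caspase-Glo 3/7 luminescence after 30min at room temperature.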

[14] = Caspase-3/7 induction in HepG2 cells by small molecules, qHTS cell viability counter screen (AID 1346981); further: nearly all actives have a fitted effect of over 30% in size; further: potency means the concentration at half of the fitted maximal effect
Outline: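 After a 5-hr attachment period at 37 C and 5% CO2, wild-type HepG2 cells received compounds in DMSO. Sixteen hours later CellTiter-Fluor was dispensed and the fluorescent signal quantified after a further hour.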

[15] = target: Nuclear receptor subfamily 1 group I member 2 (Homo sapiens) (UniProt O75469); assay: Human pregnane X receptor (PXR) small molecule agonists, qHTS assay (AID 1346982); further: nearly all actives have a fitted effect of over 35% in size; further: potency means the concentration at half of the fitted maximal effect
Nuclear receptor subfamily 1 group I member 2 (Homo sapiens), sequence (O75469 whole entry, looked up): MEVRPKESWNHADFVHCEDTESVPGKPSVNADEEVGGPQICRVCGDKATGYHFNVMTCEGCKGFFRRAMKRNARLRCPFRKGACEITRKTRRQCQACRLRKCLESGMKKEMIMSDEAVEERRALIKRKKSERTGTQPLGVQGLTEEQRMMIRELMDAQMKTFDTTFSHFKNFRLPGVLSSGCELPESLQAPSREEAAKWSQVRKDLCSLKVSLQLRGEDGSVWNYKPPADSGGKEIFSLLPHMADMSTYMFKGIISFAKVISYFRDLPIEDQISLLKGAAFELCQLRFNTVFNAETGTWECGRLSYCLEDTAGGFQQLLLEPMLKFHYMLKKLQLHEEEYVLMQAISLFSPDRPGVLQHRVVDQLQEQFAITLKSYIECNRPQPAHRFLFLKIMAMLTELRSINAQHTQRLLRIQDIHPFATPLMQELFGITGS
Outline: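 Tox21 qHTS; PXR-Luc HepG2; compounds pinned from DMSO; 24 hr, 37 C; ONE-Glo luciferase detection, 30 min room temperature.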

[16] = target: Cytochrome P450 2D6 (Homo sapiens) (UniProt P10635); assay: Cytochrome P450 Family 2 Subfamily D Member 6 (CYP2D6) small molecule antagonists: luciferase reporter qHTS assay (AID 1671196); further: nearly all actives have a fitted effect of over 50% in size; further: potency means the concentration at half of the fitted maximal effect
Cytochrome P450 2D6 (Homo sapiens), sequence (P10635 whole entry, looked up): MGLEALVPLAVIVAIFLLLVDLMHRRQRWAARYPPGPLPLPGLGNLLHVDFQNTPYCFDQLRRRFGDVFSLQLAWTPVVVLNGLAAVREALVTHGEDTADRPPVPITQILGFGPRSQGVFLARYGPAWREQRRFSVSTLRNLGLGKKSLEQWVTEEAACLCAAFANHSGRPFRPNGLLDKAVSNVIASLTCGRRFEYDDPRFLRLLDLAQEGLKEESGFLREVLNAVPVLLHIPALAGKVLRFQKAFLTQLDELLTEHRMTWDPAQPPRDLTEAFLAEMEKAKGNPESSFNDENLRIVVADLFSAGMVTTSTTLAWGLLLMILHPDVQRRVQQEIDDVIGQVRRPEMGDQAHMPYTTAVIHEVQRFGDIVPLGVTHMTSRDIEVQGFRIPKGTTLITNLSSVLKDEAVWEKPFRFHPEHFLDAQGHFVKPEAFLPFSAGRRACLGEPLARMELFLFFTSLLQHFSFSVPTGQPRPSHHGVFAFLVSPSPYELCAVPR
Outline: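 Room-temperature luminescent CYP2D6 activity assay: compound preincubated 10 min with enzyme–substrate mix, NADPH-initiated reaction 1 h, detection reagent 20 min before reading.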

[17] = target: Cytochrome P450 2C19 (Homo sapiens) (UniProt P33261); assay: Cytochrome P450 Family 2 Subfamily C Member 19 (CYP2C19) small molecule antagonists: luciferase reporter qHTS assay (AID 1671197); further: nearly all actives have a fitted effect of over 65% in size; further: potency means the concentration at half of the fitted maximal effect
Cytochrome P450 2C19 (Homo sapiens), sequence (P33261 whole entry, looked up): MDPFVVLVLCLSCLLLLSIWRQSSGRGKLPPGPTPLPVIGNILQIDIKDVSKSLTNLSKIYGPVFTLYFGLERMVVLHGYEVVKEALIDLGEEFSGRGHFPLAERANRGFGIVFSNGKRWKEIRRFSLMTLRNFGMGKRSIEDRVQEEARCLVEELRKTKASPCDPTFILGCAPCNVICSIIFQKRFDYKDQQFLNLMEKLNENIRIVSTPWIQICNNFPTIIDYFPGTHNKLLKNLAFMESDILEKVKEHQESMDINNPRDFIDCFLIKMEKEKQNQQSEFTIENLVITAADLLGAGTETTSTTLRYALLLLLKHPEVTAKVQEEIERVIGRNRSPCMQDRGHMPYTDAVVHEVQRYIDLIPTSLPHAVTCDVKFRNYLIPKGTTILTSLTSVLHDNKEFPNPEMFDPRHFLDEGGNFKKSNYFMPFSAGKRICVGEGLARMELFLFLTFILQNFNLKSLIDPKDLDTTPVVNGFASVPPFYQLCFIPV
Outline: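 Compounds were tested on CYP2C19 activity via proluciferin conversion to luciferin. The 37C, 1 h reaction followed NADPH addition; detection reagent stopped it.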

[18] = target: Nuclear receptor subfamily 1 group I member 2 (Rattus norvegicus) (UniProt Q9R1A7); assay: Rat pregnane X receptor (rPXR) activation by small molecules, qHTS assay (AID 1346983); details: rPXR luciferase reporter cells, One-Glo luminescence, 24 h; hits give high values; further: nearly all actives have a fitted effect of over 20% in size
Nuclear receptor subfamily 1 group I member 2 (Rattus norvegicus), sequence (Q9R1A7 whole entry, looked up): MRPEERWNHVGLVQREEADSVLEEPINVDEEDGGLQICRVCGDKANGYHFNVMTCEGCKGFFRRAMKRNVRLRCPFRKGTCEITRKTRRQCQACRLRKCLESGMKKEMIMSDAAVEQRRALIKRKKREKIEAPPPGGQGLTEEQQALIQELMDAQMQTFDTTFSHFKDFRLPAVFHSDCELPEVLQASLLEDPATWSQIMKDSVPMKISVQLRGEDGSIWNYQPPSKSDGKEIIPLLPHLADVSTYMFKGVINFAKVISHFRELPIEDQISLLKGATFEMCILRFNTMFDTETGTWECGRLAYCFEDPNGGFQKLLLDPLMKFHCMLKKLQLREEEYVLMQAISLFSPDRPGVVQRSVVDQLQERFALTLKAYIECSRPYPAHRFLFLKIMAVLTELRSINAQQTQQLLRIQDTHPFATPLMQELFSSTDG
Outline: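 Cell-based rPXR activation assay: rPXR cells, 2,000 per well, rested 5hr at 37 C, then exposed to compounds in DMSO for 24 hr at 37 C. Luciferase activity read by One-Glo luminescence after 30 min at room temperature.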

[19] = target: Nuclear receptor subfamily 1 group I member 2 (Homo sapiens) (UniProt O75469); assay: Human pregnane X receptor (PXR) activation by small molecules, qHTS assay (AID 1346985); further: nearly all actives have a fitted effect of over 40% in size
Outline: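 DPX-2 cells (HepG2 co-transfected with a PXR response element and a CYP3A4-promoter luciferase construct) were seeded at 2,000 per well, rested 5 hr at 37C, then exposed to DMSO-dissolved compounds for 24 hr. Activation was read as luciferase luminescence.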

[20] = target: Nuclear receptor subfamily 1 group I member 2 (Homo sapiens) (UniProt O75469); assay: CYP3A4 induction through human pregnane X receptor (PXR) by small molecules, qHTS assay (AID 1346984); further: nearly all actives have a fitted effect of over 40% in size
Outline: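 Cells (DPX-2; HepG2 with PXR element plus CYP3A4-promoter luciferase) settled 5hr, then were treated 24hr at 37C. A 3hr, 3uM-final Luciferin-IPA step preceded luminescence measurement with One-Glo.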
On the % scale 0 is the no-effect control and ±100 the full control effect.

CCCCOC(=O)CC
inactive: Potency [1] | Potency [2] | Potency [3] | Potency [4] | Potency [5] | Potency [6] | Potency [7] | Potency [8] | outcome [9] | Potency [10] | Potency [11] | Potency [12] | Potency [13] | Potency [14] | Potency [15] | Potency [16]

O=C(O)CCN(C1(C(=O)NO)CCCC1)S(=O)(=O)c1ccc(Oc2ccc(F)cc2)cc1
inactive: Potency [1] | Potency [2] | Potency [3] | Potency [4] | Potency [5] | Potency [6] | Potency [7] | Potency [8] | outcome [9] | Potency [10] | Potency [11] | Potency [12] | Potency [13] | Potency [14] | Potency [15] | Potency [16] | Potency [17]

Cc1ccc(-c2ccccc2)cc1
inactive: Potency [1] | Potency [2] | Potency [3] | Potency [4] | Potency [5] | Potency [6] | Potency [7] | Potency [8] | outcome [9] | Potency [10] | Potency [11] | Potency [12] | Potency [13] | Potency [14] | Potency [15] | Potency [16]

CN(C)Cc1ccccc1O
inactive: Potency [1] | Potency [2] | Potency [3] | Potency [4] | Potency [5] | Potency [6] | Potency [7] | Potency [8] | outcome [9] | Potency [10] | Potency [11] | Potency [12] | Potency [13] | Potency [14] | Potency [15] | Potency [16] | Potency [17]

CCOC(=O)NNc1ccc(N(CC)CC(C)O)nn1 (configuration not stated)
inactive: Potency [1] | Potency [2] | Potency [3] | Potency [4] | Potency [5] | Potency [6] | Potency [7] | Potency [8] | outcome [9] | Potency [10] | Potency [11] | Potency [12] | Potency [13] | Potency [14] | Potency [15] | Potency [16]

COc1cc(/C=C/c2ccccc2)oc(=O)c1
active: Potency [15] 7.96 µM | Potency [17] 10.4 µM
inactive: Potency [1] | Potency [2] | Potency [3] | Potency [4] | Potency [5] | Potency [6] | Potency [7] | Potency [8] | outcome [9] | Potency [10] | Potency [11] | Potency [12] | Potency [13] | Potency [14] | Potency [16]

CC(C)OC(=O)C(O)(CC(=O)O)CC(=O)O
inactive: Potency [1] | Potency [2] | Potency [3] | Potency [4] | Potency [5] | Potency [6] | Potency [7] | Potency [8] | outcome [9] | Potency [10] | Potency [11] | Potency [12] | Potency [13] | Potency [14] | Potency [16]
active: Potency [15] 48.6 µM

CCCCOC(=O)CO
inactive: Potency [1] | Potency [2] | Potency [3] | Potency [4] | Potency [5] | Potency [6] | Potency [7] | Potency [8] | outcome [9] | Potency [10] | Potency [11] | Potency [12] | Potency [13] | Potency [14] | Potency [15] | Potency [16] | Potency [17]

CC(C)NC[C@@H](O)COc1ccc(CC(N)=O)cc1
inactive: Potency [1] | Potency [2] | Potency [3] | Potency [4] | Potency [5] | Potency [6] | Potency [7] | Potency [8] | outcome [9] | Potency [10] | Potency [11] | Potency [12] | Potency [13] | Potency [14] | Potency [15] | max activation [18] -0.64% | Potency [19]

CNc1ccc([N+](=O)[O-])cc1
inactive: Potency [1] | Potency [3] | Potency [4] | Potency [5] | Potency [6] | Potency [7] | Potency [8] | outcome [9] | Potency [11] | Potency [13]
active: Potency [2] 54.6 µM | Potency [10] 43.4 µM | Potency [12] 48.7 µM | Potency [14] 30.7 µM | Potency [15] 54.6 µM

Nc1ccc(NCCO)c([N+](=O)[O-])c1
active: Potency [10] 48.6 µM | Potency [12] 43.3 µM | Potency [14] 48.6 µM | Potency [16] 35.6 µM | Potency [17] 79.6 µM
inactive: Potency [1] | Potency [2] | Potency [3] | Potency [4] | Potency [5] | Potency [6] | Potency [7] | Potency [8] | outcome [9] | Potency [11] | Potency [13] | Potency [15]

OC[C@@H](O)[C@@H](O)CO
inactive: Potency [1] | Potency [2] | Potency [3] | Potency [4] | Potency [5] | Potency [6] | Potency [7] | Potency [8] | outcome [9] | Potency [10] | Potency [11] | Potency [12] | Potency [13] | Potency [14] | Potency [15] | Potency [16] | Potency [17]

CCCCCCCC/C=C\CCCCCCCCN
active: Potency [16] 1.55 µM | Potency [17] 4.36 µM
inactive: Potency [1] | Potency [2] | Potency [3] | Potency [4] | Potency [5] | Potency [6] | Potency [7] | Potency [8] | outcome [9] | Potency [10] | Potency [11] | Potency [12] | Potency [13] | Potency [14] | Potency [15] | max activation [18] -1.07% | Potency [20] | Potency [19]

CC(CCc1ccccc1)NCC(O)c1ccc(O)c(C(N)=O)c1 (configuration not stated)
inactive: Potency [1] | Potency [2] | Potency [3] | Potency [4] | Potency [5] | Potency [6] | Potency [7] | Potency [8] | outcome [9] | Potency [11] | Potency [13] | max activation [18] -0.392% | Potency [20] | Potency [19]
active: Potency [10] 43.3 µM | Potency [12] 43.3 µM | Potency [14] 27.3 µM | Potency [15] 17.2 µM | Potency [16] 0.564 µM
